In PubChem BioAssay (NCATS) one finds outcome and Potency data, which are given here for 14 compounds.

Each structure is given as a SMILES string. Results filed as inconclusive are left out. The source made the active and inactive calls. Unless noted, calls follow the shape of the dose curve; as a rule, active = well fitted curve in the direction sought with a large enough effect; inconclusive = small, poorly fitted or top-dose-only effect, or another doubt; inactive = no such curve, though single readings can be large; an effect the other way counts as inactive or inconclusive.

Test [1] in a line: Cell Viability - LYMP1-002 - Assay at 16 hr (AID 948). In outline: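 ATP luminescence (CellTiter-Glo) was measured after 16 hr compound exposure at 37 C of 2500 lymphoblastoid LYMP1-002 cells per well. Concentration-response curves were fitted with the Hill equation to give AC50.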
Test [2] can be described thus: MultiTox-Fluor Cytotoxicity Assay - LYMP1-002 - Live Cells (AID 955).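 Also: cells exposed to compound for 16 hours.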 In outline: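 Cells were seeded at 2500 per well and incubated 5 hr. Compounds were then added for 16 hr at 37 C, followed by MultiTox-Fluor reagent for 60 min at room temperature and fluorescence reading of viable-cell protease signal.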
Test [3] can be described thus: MultiTox-Fluor Cytotoxicity Assay - LYMP1-002 - Dead Cells (AID 960). Also: nearly all actives have a fitted effect of over 60% in size. Also: potency is read from the fitted curve at half-maximal effect. In outline:
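Cells were plated, rested 5 hr, then treated with compound dilution series for 16 hr at 37 C. After adding substrate reagent and 60 min at room temperature, dead-cell protease fluorescence gave concentration-response curves fitted by the Hill equation.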

A short description of test [4]: MultiTox-Fluor Cytotoxicity Assay - LYMP1-003 - Dead Cells (AID 961).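 Also: cells exposed to compound for 16 h at 37 °C; nearly all actives have a fitted effect of over 70% in size.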 In outline: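 Acute toxicity is scored as increased dead-cell protease activity in human lymphoblastoid LYMP1-003 cells after 16 h compound exposure in complete culture medium. Activity is normalized to DMSO basal and 15 uM tetraoctylammonium bromide as full response.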
Test [5] is described as follows: MultiTox-Fluor Cytotoxicity Assay - LYMP1-003 - Live Cells (AID 962).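 Also: cells exposed to compound for 16 hours at 37 °C; cytotoxic hits lower the live-cell protease signal.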 In outline:
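Acute cytotoxicity is scored as a drop in live-cell protease activity in human lymphoblastoid LYMP1-003 cells after 16 hr compound exposure at 37 C. AC50 values come from Hill-equation modelling of concentration-response data.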

Test [6] is described as follows: Cell Viability - LYMP1-003 - Assay at 24 hr (AID 963). In short, it runs like this:
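Cytotoxicity is scored as a concentration-dependent fall in ATP-linked luciferase signal in human lymphoblastoid LYMP1-003 cells treated 24 hr at 37 C in complete culture medium.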

Test [7] in a line: Cell Viability - LYMP1-003 - Assay at 40 hr (AID 964). Also: nearly all actives have a fitted effect of over 60% in size. Also: potency is read from the fitted curve at half-maximal effect. In short, it runs like this:
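Luminescent ATP signal (CellTiter-Glo) served as the viability read-out after 40 hr compound treatment of human lymphoblastoid LYMP1-003 cells at 37 C. Decreases in ATP were fitted with the Hill equation to give AC50.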

Test [8] can be described thus: Cell Viability - LYMP2-025 (AID 976). Also: series mostly up to about 92 µM. In short, it runs like this:
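Acute cytotoxicity is scored as a concentration-dependent fall in intracellular ATP, measured by luciferase luminescence, in human lymphoblastoid LYMP2-025 cells exposed to compound for 24 hours at 37 C. AC50 values come from standard Hill fits.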

Test [9] deals with Pyruvate kinase PKM (Homo sapiens) (UniProt P14618). Put plainly: qHTS Assay for Activators of Human Muscle Pyruvate Kinase (AID 954; active = well fitted curve in the direction sought with a large enough effect, not every such curve was filed as active). In outline:
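Screening used highly purified human pyruvate kinase M2 under submaximal activity, with PEP at its Km and ADP below Km. After an hour at room temperature, ATP was read by luciferase luminescence.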
On the technique in general: Quantitative high-throughput screening tests each substance at several concentrations.

Test [10] in a line: Cell Viability - LYMP2-004 (AID 966). Also: nearly all actives have a fitted effect of over 65% in size. In short, it runs like this:
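qHTS cytotoxicity: human lymphoblastoid line, 24 hr compound treatment, 37 C, complete medium. Viability read as cellular ATP via luciferase luminescence; tetraoctylammonium bromide served as positive control.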

Test [11] can be described thus: Cell Viability - LYMP2-005 (AID 967). Also: series mostly up to about 92 µM. In short, it runs like this:
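LYMP2-005 human lymphoblastoid cells (2500/well) were treated with compounds for 24 h at 37 C. Intracellular ATP was then measured by CellTiter-Glo luminescence after 30 min at room temperature. AC50 values came from Hill-equation fits of qHTS concentration-response data.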

The nature of test [12]: Cell Viability - LYMP2-009 (AID 968). Also: series mostly up to about 92 µM; nearly all actives have a fitted effect of over 55% in size.
Test [13] is described as follows: Cell Viability - LYMP2-013 (AID 970). Also: series mostly up to about 92 µM; nearly all actives have a fitted effect of over 55% in size. In short, it runs like this: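 Cytotoxicity is scored as a concentration-dependent drop in intracellular ATP in human lymphoblastoid cells after 24 hr compound exposure at 37 C. ATP is quantified by luciferase luminescence, and AC50 values come from Hill-equation modeling.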
Test [14] can be described thus: Cell Viability - LYMP2-015 (AID 971). Also: nearly all actives have a fitted effect of over 55% in size. In short, it runs like this:
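Cells are seeded at 2500 per well and incubated 5 hr at 37 C. Compounds are added across a concentration series for 24 hr at 37 C. CellTiter-Glo is added, and luminescence is read after 30 min at room temperature.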

The nature of test [15]: Cell Viability - LYMP2-017 (AID 972). Also: series mostly up to about 92 µM; nearly all actives have a fitted effect of over 55% in size. In outline:
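Cytotoxicity is scored as a concentration-dependent drop in cellular ATP in a human lymphoblastoid line after 24 hr treatment at 37 C. Values are AC50s from Hill-equation modelling.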

A short description of test [16]: Cell Viability - LYMP2-019 (AID 973). Also: nearly all actives have a fitted effect of over 55% in size. In short, it runs like this: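 Cytotoxicity is scored as a concentration-dependent drop in cellular ATP after cells (2500/well) receive compound for 24 hr at 37 C. Tetraoctylammonium bromide serves as positive control.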
Test [17] is described as follows: Cell Viability - LYMP2-021 (AID 974). In outline: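 Loss of cellular ATP, measured with a luciferase-based CellTiter-Glo readout, serves as the toxicity signal in human lymphoblastoid cells treated for 24 hours at 37 C. Potency is reported as AC50 from a standard Hill model.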
The nature of test [18]: Cell Viability - LYMP2-002 (AID 977).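 Also: series mostly up to about 92 µM; compound exposure lasted 24 h at 37 °C.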 In short, it runs like this: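 Human lymphoblastoid cells (2500/well) in complete medium were preincubated 5 hr at 37 C, then exposed to compounds for 24 hr at 37 C. Intracellular ATP was read by CellTiter-Glo luminescence; AC50 came from Hill-equation concentration-response fits.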
Test [19] addresses Pyruvate kinase PKM (Homo sapiens) (UniProt P14618). Put plainly: qHTS Assay for Inhibitors of Human Muscle Pyruvate Kinase (AID 958). As to conditions: purified human PKM enzyme activity. In short, it runs like this: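 Enzyme was run at intermediate activity so both inhibitors and activators could be detected. ATP formed from ADP and PEP by 0.1 nM human PKM2 during a 1 h room-temperature incubation was quantified by coupled luciferase luminescence.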

Pyruvate kinase PKM (Homo sapiens), sequence (P14618 whole entry, looked up): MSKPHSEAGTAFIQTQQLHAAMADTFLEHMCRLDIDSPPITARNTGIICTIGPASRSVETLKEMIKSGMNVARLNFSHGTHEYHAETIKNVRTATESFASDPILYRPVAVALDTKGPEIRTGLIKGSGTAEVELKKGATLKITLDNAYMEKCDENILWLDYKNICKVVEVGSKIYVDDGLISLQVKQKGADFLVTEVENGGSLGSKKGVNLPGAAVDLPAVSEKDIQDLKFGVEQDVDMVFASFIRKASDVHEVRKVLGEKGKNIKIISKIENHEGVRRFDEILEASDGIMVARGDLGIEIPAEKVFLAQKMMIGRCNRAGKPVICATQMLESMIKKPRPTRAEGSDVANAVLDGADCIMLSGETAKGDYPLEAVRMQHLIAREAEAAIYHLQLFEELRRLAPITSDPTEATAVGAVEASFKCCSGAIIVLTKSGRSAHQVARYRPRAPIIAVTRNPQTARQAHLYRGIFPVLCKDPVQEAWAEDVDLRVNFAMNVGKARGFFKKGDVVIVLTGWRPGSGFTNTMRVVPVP

In the case of `COc1ccc(CCN(C)CCCC(C#N)(c2ccc(OC)c(OC)c2)C(C)C)cc1OC` (stereo not drawn), the call in test [1], in [2], in test [4], in test [5], in test [6] and in [8] was inactive. Also, the Potency result in [3] and in [7] was “inactive” in each case.

With `CCc1cccc2c3c([nH]c12)C(CC)(CC(=O)O)OCC3` (stereo not drawn), in test [9], the compound was called inactive.

`Cc1cn([C@H]2C=C[C@@H](CO)O2)c(=O)[nH]c1=O`: the compound was called inactive in test [1], in test [2], in test [4], in [5], in test [6] and in test [10]. Moreover, the outcome in test [11], in [12], in test [13], in [14], in test [15] and in test [16] was inactive. In addition, the compound was called inactive in [17], in test [8] and in [18]. The Potency entry in test [3] and in test [7] was “inactive” each time.

`COc1ccc2[nH]cc(CCNC(C)=O)c2c1`: the result in test [1], in test [2], in test [4], in test [5], in [6] and in [10] was inactive. Besides, the compound was classed as inactive in test [11], in test [12], in [13], in test [14], in [15] and in [16]. Besides, the call in [17], in [8] and in [18] was inactive. Moreover, the Potency entry in test [3] and in test [7] was “inactive” each time.

Take `Cn1c(=O)c2c(ncn2C)n(C)c1=O`: the call in test [1], in test [2], in test [4], in [5], in [6] and in [10] was inactive. The compound was classed as inactive in test [11], in test [12], in test [13], in test [14], in test [15] and in test [16]. Further, the compound was classed as inactive in test [17], in test [8] and in test [18]. Further, the Potency result in [3] and in test [7] was “inactive” in each case.

With `NCCS(=O)(=O)O`, the compound was called inactive in [1], in test [9], in test [2], in test [4], in test [5] and in test [6]. Further, the compound was called inactive in test [10], in test [11], in test [12], in [13], in test [14] and in test [15]. Further, the compound was called inactive in test [16], in [17], in [8] and in [18]. Moreover, the Potency entry in test [3] and in [7] was “inactive” in each case.

For the compound `Cc1cn([C@H]2C[C@H](N=[N+]=[N-])[C@@H](CO)O2)c(=O)[nH]c1=O`, the compound was classed as inactive in test [1], in test [2], in [4], in [5], in [6] and in [10]. The result in test [11], in test [12], in test [13], in [14], in test [15] and in test [16] was inactive. Moreover, the outcome in test [17], in [8] and in test [18] was inactive. Besides, the Potency entry in test [3] and in test [7] was “inactive” in each case.

On to `Clc1ccc(C(c2ccccc2Cl)C(Cl)Cl)cc1` (stereo not drawn), for which the call in test [1], in [2], in [4], in test [5], in [6] and in test [10] was inactive. Further, the outcome in test [11], in test [12], in [13], in test [14], in test [15] and in [16] was inactive. Also, the compound was called inactive in [17], in [8] and in test [18]. Besides, the Potency result in [3] and in test [7] was “inactive” each time.

As to `Nc1ccn([C@H]2CC[C@@H](CO)O2)c(=O)n1`, the result in [1], in [9], in test [2], in test [4], in test [5] and in test [6] was inactive. For the same compound, the result in [10], in test [11], in test [12], in [13], in test [14] and in test [15] was inactive. Also, the result in [16], in test [17], in test [8] and in test [18] was inactive. The Potency result in test [3] and in test [7] was “inactive” each time.

Regarding `CC(COc1ccccc1)N(CCCl)Cc1ccccc1` (stereo not drawn), the compound was called inactive in test [1], in test [2], in test [4], in test [5], in [6] and in test [10]. Besides, in test [11], the compound was called inactive. The Potency result in test [3] and in test [7] was “inactive” throughout.

As for `COc1ccc2c(c1)c(CC(=O)O)c(C)n2C(=O)c1ccc(Cl)cc1`, the outcome in test [1], in test [2], in test [4], in test [5], in test [6] and in [10] was inactive. The outcome in test [11], in [12], in test [13], in test [14], in test [15] and in [16] was inactive. In addition, the outcome in test [17], in test [8] and in test [18] was inactive. Moreover, the Potency entry in test [3] and in test [7] was “inactive” in each case.

With `O=C(Nc1ccc([N+](=O)[O-])cc1Cl)c1cc(Cl)ccc1O`, in test [19], the Potency was 3.16 µM (active).

For `Cn1ccc2cc3c(cc21)CCN3C(=O)Nc1cccnc1`, the Potency in test [19] was 6.31 µM (active).

`COc1cc2c(c(OC)c1OC)-c1ccc(OC)c(=O)cc1[C@@H](NC(C)=O)CC2`: the Potency in test [3] is 0.0501 µM (active); in test [7], 0.02 µM (active). Moreover, the compound was classed as inactive in test [10], in [13] and in test [8].
